Source: PubChem BioAssay
Shown are actives, neighbours in structure and some others; about 13% of the full set was active somewhere.
Sfp PPTase inh: qHTS Assay for Inhibitors of Bacillus subtilis Sfp phosphopantetheinyl transferase (PPTase); 4'-phosphopantetheinyl transferase ffp (Bacillus subtilis), Q9F4F7; Biochemical Sfp PPTase activity, qHTS; Potency, µM, actives largely listed as inhibitors; AID 1490, 2009; 3.5% of 310,000 active;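 further: the enzyme is Sfp with the accession as filed and its product quenches rhodamine fluorescence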
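Reaction rates are the 30-min fluorescence difference (ex 525, em 598 nm) in wells containing 15 nM Sfp, 5 uM rhodamine-CoA and 12.5 uM BHQ-2-YbbR at pH 7.6 with 10 mM MgCl2.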
G9a block: qHTS Assay for Inhibitors of Histone Lysine Methyltransferase G9a | Potency, µM (highest dose often 102 µM), most hits filed as inhibitors | Histone-lysine N-methyltransferase EHMT2 (Homo sapiens), Q96KQ7 | AID 504332, 2011 | 8.8% of 350,000 active | G9a H3K9 monomethylation, AlphaScreen, 2 h; further: nearly all actives have a fitted effect of over 75% in size
Target sequence (Q96KQ7 913-1193 limits assumed): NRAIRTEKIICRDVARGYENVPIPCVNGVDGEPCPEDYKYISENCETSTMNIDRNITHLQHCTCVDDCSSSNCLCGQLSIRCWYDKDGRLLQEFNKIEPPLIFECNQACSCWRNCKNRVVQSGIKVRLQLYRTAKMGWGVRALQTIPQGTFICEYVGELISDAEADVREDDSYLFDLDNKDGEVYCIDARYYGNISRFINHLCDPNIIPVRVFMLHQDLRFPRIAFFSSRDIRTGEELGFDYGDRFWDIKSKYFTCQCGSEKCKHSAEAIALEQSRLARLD
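Methyltransferase reactions run at room temperature for 2 h (20 nM enzyme, 500 nM biotin-H3K9 peptide, 20 uM SAM) after a 15 min compound preincubation; product detected by AlphaScreen beads and anti-H3K9me1 antibody.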
JMJD2E inh: qHTS Assay for Inhibitors of Human Jumonji Domain Containing 2E (JMJD2E). Potency, µM (series often up to 57.1 µM), actives largely listed as inhibitors. 1.6% of 230,000 active. JMJD2E catalytic domain, FDH-coupled NADH fluorescence (FDH is formaldehyde dehydrogenase). AID 2147, 2009; active means well fitted inhibition curve with a large enough effect, not every such curve was filed as active; inconclusive means small, poorly fitted or top-dose-only effect, or another doubt; inactive means no such curve, though single readings can be large or run the other way; further: nearly all actives have a fitted effect of over 50% in size
Target sequence (B2RXH2 1-337 limits assumed): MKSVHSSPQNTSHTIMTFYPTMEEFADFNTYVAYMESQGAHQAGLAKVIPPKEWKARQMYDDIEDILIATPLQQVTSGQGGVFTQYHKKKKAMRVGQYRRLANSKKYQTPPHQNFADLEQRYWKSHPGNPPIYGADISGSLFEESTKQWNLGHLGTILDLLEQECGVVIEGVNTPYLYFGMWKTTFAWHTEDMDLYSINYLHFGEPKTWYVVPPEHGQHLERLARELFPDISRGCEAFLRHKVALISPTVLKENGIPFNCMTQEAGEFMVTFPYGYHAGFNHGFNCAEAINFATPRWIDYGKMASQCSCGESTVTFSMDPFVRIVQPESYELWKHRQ
ALDH1A1 inh: qHTS Assay for Inhibitors of Aldehyde Dehydrogenase 1 (ALDH1A1); Aldehyde dehydrogenase 1A1 (Homo sapiens), P00352; Purified ALDH1A1, NADH fluorescence, propionaldehyde substrate; Potency, µM (highest dose often 75.3 µM), usual class: inhibitors; 7.3% of 220,000 active; AID 1030, 2008; active means well fitted inhibition curve with a large enough effect, not every such curve was filed as active; inconclusive means small, poorly fitted or top-dose-only effect, or another doubt; inactive means no such curve, though single readings can be large or run the other way
LMNA splice mod: qHTS Assay for Modulators of Lamin A Splicing; HeLa LMNA splicing GFP/RFP minigene ratio, 48 h; Potency, µM (top dose mostly 46.1 µM), actives largely listed as inhibitors; 0.01% of 200,000 active; active means well fitted inhibition curve with a large enough effect in the signal ratio, with a control signal flat, not every such curve was filed as active; inconclusive means small, poorly fitted or top-dose-only effect, or effect the other way, or a change in a side signal; the % refers to the signal ratio
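S3 HeLa cells stably expressing lamin A-EGFP splicing minigene plus DsRed2, 600 cells/well, 48 h compound exposure at 37C. Laser-scanning cytometry; analysed as GFP (500-530 nm)/RFP (575-640 nm) total intensity ratio; 0.5% DMSO vehicle.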
miR-21 reporter: qHTS Assay for Modulators of miRNAs and/orActivators of miR-21 | 340,000 tested, under 10 active | Potency, µM (top dose mostly 38.3 µM), most hits filed as activators | HeLa miR-21 FLuc reporter, luciferase, 48 h | AID 2288, 2010;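 further: miR-21 action dims this reporter so a rising signal means less miR-21 action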
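Using DMEM plus 10% FBS, HeLa miR-21-FLuc cells are incubated with test compounds (final up to about 40uM) for 48 hours; firefly luciferase signal is then imaged following reagent-mediated lysis.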
A number is an active result; n = inactive; u = inconclusive; x = no result given; [ ] = remark or other dose. Unless noted, the call rests on the fitted dose curve; in most records, active means well fitted curve in the direction sought with a large enough effect; inconclusive means small, poorly fitted or top-dose-only effect, or another doubt; inactive means no such curve, though single readings can be large; an effect the other way counts as inactive or inconclusive.

SMILES | Sfp PPTase inh | G9a block | JMJD2E inh | ALDH1A1 inh | LMNA splice mod | miR-21 reporter
C[C@@H]1O[C@@H](O[C@@H]2C(=O)c3c(O)cc(O)cc3O[C@H]2c2ccc(O)c(O)c2)[C@H](O)[C@H](O)[C@H]1O | x | n[0.501 µM] | x | x | x | x
NC(=O)CC(NC(=O)c1ccccc1)c1ccc(NCc2ccc(F)cc2)c([N+](=O)[O-])c1 (stereo not given) | n | u | n | x | x | n
CC1=NN(c2ccc(Cl)c(C(=O)O)c2)C(=O)/C1=C\c1ccc(-c2ccc(C(=O)O)cc2)o1 | n | 8.9µM | u | n | n | n
O=C(NNS(=O)(=O)c1ccc([N+](=O)[O-])cc1)c1ccncc1 | u | 40µM | x | x | x | n
COc1cc([N+](=O)[O-])cc2sc(NC(=O)c3c(F)cccc3F)nc12 | n | n | n | 7.9µM | x | n
CN1CCN(S(=O)(=O)c2ccc(Nc3ccc(F)cc3)c([N+](=O)[O-])c2)CC1 | x | 56µM | x | x | x | x
CCOc1ccc(CCNC(=O)C(CCC(N)=O)NC(=O)OCc2ccccc2)cc1OCC (stereo not given) | n | n | n | n | x | n
C=CCN1C(=O)S/C(=C/c2ccsc2)C1=O | n | n | n | 13µM | n | n
CC(N=Cc1cccc(O)c1O)c1ccccc1 (stereo not given) | u | 1.3µM | 14µM | u | u | n
CCC(C)Sc1nc2c(c(=O)[nH]c(=O)n2C)n1CC(O)COc1ccccc1C (stereo not given) | 40µM | 5.6µM | u | 14µM | n | n
CS(=O)(=O)N1N=C(c2ccco2)CC1c1ccc(Br)cc1 (stereo not given) | n | 35µM | n | n | n | n
Cc1noc(-c2ccc(NCc3ccccc3)c([N+](=O)[O-])c2)n1 | x | n | x | x | x | n
CCc1ccccc1NC(=O)CN(Cc1ccccc1)S(=O)(=O)c1ccc(Br)cc1 | x | n | x | x | x | n
CC(C(=O)Nc1ccccc1-c1ccccc1)N1CCN(Cc2ccccc2)CC1 (stereo not given) | n | n | n | 14µM | n | n
CC1(C)CC(=O)C(C(C2=C(O)CC(C)(C)CC2=O)c2ccc(O)c([N+](=O)[O-])c2)=C(O)C1 | 20µM | 35.5µM | n | u | u | n
CN(C)CCCNc1cc(O)c2c(c1O)C(=O)c1ccccc1C2=O | x | x | x | n[13.5 µM] | x | x
O=C(O)c1c2c(nc3ccccc13)/C(=C/c1ccc(OC(F)F)cc1)CCC2 | n | u | x | x | x | n
CCN(CC)c1cc2c(cc1F)c(=O)c(S(=O)(=O)c1ccccc1)cn2Cc1ccccc1 | x | n | x | x | n | n
CCn1c(=O)c([N+](=O)[O-])c(NCCc2ccc(OC)c(OC)c2)c2ccccc21 | n | n | n | 14µM | u | n
Cc1ccc(N(CCC#N)C(=O)COC(=O)C2=COCCO2)cc1 | x | 40µM | x | x | x | x
CC1=NN(C(N)=S)C(=O)C1N=Nc1cccc(Cl)c1C (stereo not given) | n | x | x | x | x | n
O=[N+]([O-])c1cc(S(=O)(=O)N2CCOCC2)ccc1N1CCNCC1 | x | 50µM | x | x | x | x
COc1ccccc1OCCn1c(=O)n(C)c2ccccc21 | n | n[12.7 µM] | n | n | x | n
CCCCn1c(N)c(N(CCC(C)C)C(=O)C2CCCO2)c(=O)[nH]c1=O (stereo not given) | x | n | x | x | x | x
c1ccc(Cn2c(Sc3nnnn3-c3ccccc3)nnc2-c2ccccc2)cc1 | n | n[12.7 µM] | n | u | u | n
SMILES | Sfp PPTase inh | G9a block | JMJD2E inh | ALDH1A1 inh | LMNA splice mod | miR-21 reporter
CCN(CC(=O)NCCc1ccc(S(N)(=O)=O)cc1)Cc1ccccc1 | n | n | x | x | x | n
CCc1cccc(NC(=O)CN(C)S(=O)(=O)c2ccc3c(c2)CCCN3C(C)=O)c1 | x | n | x | x | n | n
O=C(CSc1nnc(-c2ccncc2)n1Cc1ccco1)Nc1ccccc1Cl | 45µM | u | n | n | n | n
Cc1nc(N2CCC(C)CC2)c2oc3ccccc3c2n1 | n | n[12.7 µM] | n | u | u | n
COc1ccc(CN2CCN(c3cccc(C)c3C)CC2)cc1OC | n | 11.2µM | u | u | n | n
CN1C(=S)SC(C)(C)C1/[N+]([O-])=C/c1cccnc1 (stereo not given) | n | n[12.7 µM] | n | n | n | n
O=c1c(N2CCOCC2)nsnc1N1CCOCC1 | n | u | n | 25µM | n | n
NC(=O)CC(NC(=O)c1ccccc1)c1ccc(NCc2ccc(F)c(F)c2)c([N+](=O)[O-])c1 (stereo not given) | n | 71µM | x | x | x | n
O=C(Nc1nnc(C2CC2)s1)C1Cc2ccccc2CN1C(=O)c1ccco1 (stereo not given) | 40µM | 20µM | n | u | n | n
CCc1ccccc1Nc1nn2c(=O)c3ccc(C(=O)NC(C)c4ccccc4)cc3nc2s1 (stereo not given) | x | n | x | x | x | n
NS(=O)(=O)c1ccc2nc(NC(=O)Nc3ccc(F)cc3)sc2c1 | n | 50µM | x | x | x | n
COc1ccc(/C=N/n2c(-c3ccc(C)cc3)n[nH]c2=S)cc1OC | n | 0.398µM | n | x | x | n
COc1ccc(NC(=O)N2c3ccccc3CC2C)cc1OC (stereo not given) | n | n | n | n | n | n
COc1ccccc1NC1=C(N2CCCCC2)C(=O)c2ccccc2C1=O | n | 6.3µM | n | 10µM | u | u
CCCCCOc1ccc2oc(=O)c3c(c2c1)CCCN3C(=O)CN1CCCC(C(=O)OCC)C1 (stereo not given) | u | n | n | 25µM | n | n
CO[C@@H]1COC(=O)[C@H](C)NC(=O)C/C=C\[C@@H](C)[C@@H](NS(=O)(=O)c2ccc(C)cc2)COC(=O)C/C=C\[C@@H]1C | u | x | x | n[13.5 µM] | x | x
COc1ccc(C(c2nnnn2Cc2ccccc2)N2CCN(c3nc4ccccc4s3)CC2)cc1OC (stereo not given) | u | 20µM | n | n | u | n
CCOc1cc(/C=C2\SC(=N)N(c3nonc3N)C2=O)ccc1OCC(N)=O | n | 45µM | n | n | u | n
O=C(NNS(=O)(=O)c1cccc(Cl)c1Cl)c1cccc(S(=O)(=O)N2CCOCC2)c1 | n | 32µM | n | n | n | n
CC(C)CN(C)c1nc(N)c(C(=O)N=C(N)N)nc1Cl | x | n[12.7 µM] | n | n | n | x
CCOc1ccc(S(=O)(=O)N2CCCCC2)cc1NS(=O)(=O)c1cccs1 | x | n[12.7 µM] | x | x | x | x
CN(Cc1ccc(F)cc1)S(=O)(=O)c1nnc(NC(=O)c2ccc(F)cc2)s1 | x | n | x | x | x | n
O=c1cc(-c2ccc(O)cc2O)oc2ccccc12 | n | x | u | n | x | x
